PubChem BioAssay (EPA / NIEHS)
Values joined by “and” are separate entries in the source; they are usually repeats but may differ in a detail not shown here. Equal values may be shown once. The source holds several records for some structures; these can differ, active in one and inactive in another. Active and inactive are the calls of the source. The calls were made as follows: active = hit-call score of the fitted dose curve at least 0.9, where 1 is the maximum; inactive = score below 0.9.

Assay: ATG_VDRE_CIS: Attagene CIS-FACTORIAL HepG2 Assay for human Vitamin D Receptor Element (VDRE) (AID 2282968)
Details: HepG2 VDRE cis-reporter transcription, actives raise or lower the signal
Protocol: ATG_CIS is a cell-based, multiplexed-readout assay that uses HepG2, a human liver cell line, with measurements taken at 24 hours after chemical dosing in a 24-well plate.ATG_VDRE_CIS is one of 52 assay component(s) measured or calculated from the ATG_CIS assay. It is designed to make measurements of mRNA induction, a form of inducible reporter, as detected with fluorescence intensity signals by Reverse transcription polymerase chain reaction (RT-PCR) and Capillary electrophoresis technology.Data from the assay component ATG_VDRE_CIS was analyzed into 1 assay endpoint. This assay endpoint, ATG_VDRE_CIS, was analyzed with bidirectional fitting relative to DMSO as the negative control and baseline of activity. Using a type of inducible reporter, measures of mRNA for gain or loss-of-signal activity can be used to understand the reporter gene at the transcription factor-level as they relate to the gene VDR. Furthermore, this assay endpoint can be referred to as a primary readout, because this assay has produced multiple assay endpoints where this one serves a reporter gene function. To generalize the intended target to other relatable targets, this assay endpoint is annotated to the nuclear receptor intended target family, where the subfamily is non-steroidal.
Human liver HepG2 cells are transiently transfected with multiple reporter transcription units (MRTUs) in 6-well plates using FuGene 6 reagent (Roche; 3 ml FuGene/1 mg DNA). The MRTU constructs are regulated by a cis-regulating element (promoter). […] A major difference between the CIS and TRANS system is that in CIS activities of endogenous TFs are measured, whereas the TRANS assay evaluates changes in activities of exogenous, chimeric NR-Gal4 proteins. […] At the end of 24 hour incubation, total RNA was isolated using TriZol reagent (Invitrogen). The isolated RNA is then reverse-transcribed using oligo(dT) primer and Mo-MLV reverse transcriptase (Invitrogen) with DNAse I (Ambion) treatment for 30 min. The one-tenth of the produced cDNA was amplified by PCR using Taq DNA polymerase (Invitrogen) and two reporter sequence-specific primers. The PCR products were fluorescently labeled by primer extension with 6-arboxyfluorescein (6-FAM) 5'-labeled reporter sequence-specific primer (2 min at 95 C, 20 s at 68 C and 10 min at 72 C) and these products were digested with 5U of HpaI (New England Biolabs) for 2h at 37 C. The fragments were purified using Qiaquick PCR columns (Qiagen), analyzed on an ABI 3130xL genetic analyzer (Applied Biosystems) with peak positions identified by using a set of X-rhodamine (ROX)-labeled MapMarker1000 molecular weight standards (BioVentures). The raw capillary electrophoresis data was processed using Attagraph software (Attagene).

SMILES	outcome	AC50
CCc1cccc(CC)c1NC(=O)C(=O)O	inactive	–
O=C(O)C(F)(F)OC(F)(F)C(F)(F)OC(F)(F)C(F)(F)OC(F)(F)C(F)(F)C(F)(F)C(F)(F)F	–	13.1 µM (active) and 30 µM (active)
O=C1OC2(c3ccccc31)c1cc(I)c(O)c(I)c1Oc1c2cc(I)c(O)c1I	–	20.4 µM (active) and 23.8 µM (active) and 22 µM (active)
C=C(c1ccc(C(=O)O)cc1)c1cc2c(cc1C)C(C)(C)CCC2(C)C	inactive	2.11 µM (active)
CCCCCCCCCCCC[N+](C)(C)Cc1ccccc1	inactive	13.2 µM (active)
CCOC(=O)c1nc(C(Cl)(Cl)Cl)n(-c2ccc(Cl)cc2Cl)n1	inactive	–
CCOC=O	inactive	–
OCC1CCC(CO)CC1 (stereo not given)	inactive	–
O=P(O)(O)CCC(F)(F)C(F)(F)C(F)(F)C(F)(F)C(F)(F)C(F)(F)C(F)(F)C(F)(F)F	inactive	–
FC(OC(F)(F)C(F)(F)C(F)(F)F)C(F)(F)F (stereo not given)	inactive	–
CCN(CC)CC	inactive	–
COC(=O)C(F)(F)C(F)(F)C(F)(F)F	inactive	–
Nc1ccc(O)c(C(=O)O)c1	inactive	–
CCOCCOCC	inactive	–
Brc1cc(Br)c(Oc2c(Br)cc(Br)c(Br)c2Br)cc1Br	inactive	–
OCCN1CN(CCO)CN(CCO)C1	inactive	–
CCCCCC(C)OC(=O)COc1ccc(Cl)c2cccnc12 (stereo not given)	inactive	–
CCO[Si](CCC1CCC2OC2C1)(OCC)OCC (stereo not given)	inactive	–
CCCCc1ccc2ccccc2c1S(=O)(=O)O	–	6.19 µM (active)

SMILES	outcome	AC50
Nc1ccn([C@@H]2O[C@H](CO)[C@@H](O)C2O)c(=O)n1 (stereo not given in full)	inactive	–
COC(O)c1ccccc1 (stereo not given)	inactive	–
CCC(=O)O	inactive	–
C=CC(=O)OCC(CO)(COCC(COC(=O)C=C)(COC(=O)C=C)COC(=O)C=C)COC(=O)C=C	–	0.722 µM (active)
CCCCCCCCC1CCC(=O)O1 (stereo not given)	inactive	–
NS(=O)(=O)O	inactive	–
FC(F)(F)C(F)(F)C(F)(F)C(F)(F)I	inactive	–
O=c1cc(-c2ccccc2)oc2ccc3ccccc3c12	inactive	–
COc1cccc(O)c1	inactive	–
O=C(O)CN(CCCN(CC(=O)O)CC(=O)O)CC(=O)O	inactive	–
CCC(C)c1nccnc1OC (stereo not given)	inactive	–
C=CC(C)(CCC=C(C)C)OC(C)=O (stereo not given)	inactive	–
CCOC=C(C(=O)OCC)C(=O)OCC	inactive	–
O=C(F)C(F)(F)C(F)(F)C(F)(F)C(=O)F	inactive	–
CC1CNCC(C)O1 (stereo not given)	inactive	–
CCCCCCCCCCCCCC[n+]1ccccc1	inactive	–
NC(C(F)(F)F)C(F)(F)F	inactive	–
FC(F)(F)C1(F)C(F)(F)C(F)(F)C(F)(F)C1(F)F	inactive	–
CC=O	inactive	–
